In PubChem BioAssay (Tox21):
Unmarked numbers belong to inactive results. Active and inactive are the calls of the source. The call rests on the fitted dose curve; in most records, active means well fitted curve in the direction sought with a large enough effect in the repeat runs; inconclusive means weak or mixed curves; inactive means flat fitted curve, though single readings scatter.
On the % scale 0 is the no-effect control and ±100 the full control effect.

Assay: qHTS assay to test for compound auto fluorescence at 590 nm (red) in HEK293 cell free culture (AID 720683)
Conditions: cell-free medium autofluorescence, Ex540/Em590 red; series mostly up to 46 µM; fluorescence, % of fluorescent control: at the top concentration
From the text: U.S. Tox21 Program National Center for Advancing Translational Sciences [NCATS] NIH Chemical Genomics Center [NCGC] U.S. Environmental Protection Agency [EPA] National Institutes of Environmental Health Sciences [NIEHS] National Toxicology Program [NTP] U.S. Food and Drug Administration [FDA] Tox21 Assay Overview: Compound auto fluorescence often interferes with screening of the compound library against various biological targets and signaling pathways. Some of these compounds may have fluorophoric properties. Such properties may interfere with the assay outputs resulting in false positives and/or negatives. To decrease such complications and ensure the compound activities are relevant in terms of biological response, the Tox21 10K compound library was screened for auto fluorescence. From the fluorophores used as reporter signals in our screening assays, the auto fluorescence equivalencies of compounds against three fluorophores have been evaluated: Triamterene, Fluorescein and Rose Bengal sodium for blue, green and red fluorescence, respectively. The fluorescence intensities were measured using Excitation/Emission wavelengths at 405/460nm, 485/535nm and 540/590nm for blue, green and red labels, respectively. This assay includes the red fluorescence data.
Tox21 Assay Protocol Summary: 5 uL of culture medium (DMEM containing 10% FBS) per well was dispensed into black wall/clear bottom 1536-well plates using a Multidrop Combi Dispenser (ThermoFisher Scientific, Waltham, MA). After 23 nL compound or DMSO vehicle was transferred into assay plate by a pintool work station (Kalypsys, San Diego, CA), fluorescence intensities in the assay plates were measured by an Envision (PerkinElmer, Shelton, CT) plate reader using three labels for measuring blue, green and red fluorescence at […] 460, 535 and 590nm respectively.
In the case of `C=CCC1([C@@H](C)CCC)C(=O)NC(=O)NC1=O`, the “fluorescence, % of fluorescent control” value is reported as -0.34% [at 91.3 µM].
In the case of `CC(N)Cc1ccc2c(c1)OCO2` (stereo not given), the “fluorescence, % of fluorescent control” value is reported as 0.194%.
In the case of `CN=C1CN(O)C(c2ccccc2)=c2cc(Cl)ccc2=N1`, the outcome is reported as “inactive”.
In the case of `c1ccc2c(c1)Sc1ccccc1N2CC1CN2CCC1CC2` (stereo not given), the “fluorescence, % of fluorescent control” value is reported as -0.0614%.
With `C=CCC1(C(C)CCC)C(=O)N=C(S)NC1=O` (stereo not given) the “fluorescence, % of fluorescent control” value was -0.184%.
With `CCCCNC(C)(C)[P+](=O)O` the “fluorescence, % of fluorescent control” value was 0.0416%.
In the case of `CNC1(c2ccccc2Cl)CCCCC1=O` (stereo not given), the outcome is reported as “inactive”.
For `O=C(NC(=O)c1c(F)cccc1F)Nc1ccc(Cl)c(Oc2ncc(C(F)(F)F)cc2Cl)c1`, the “fluorescence, % of fluorescent control” value was 0.0364%.
For `C[C@@H](Cc1ccccc1)NCCC(c1ccccc1)c1ccccc1`, the “fluorescence, % of fluorescent control” value was -0.924% [at 18.6 µM].
In the case of `O=P1(N(CCCl)CCCl)NC(OO)CCO1` (stereo not given), the “fluorescence, % of fluorescent control” value is reported as 0.159%.
In the case of `C=C[C@H]1CN2CC[C@H]1C[C@@H]2[C@@H](O)c1ccnc2ccccc12`, the “fluorescence, % of fluorescent control” value is reported as -0.014%.
In the case of `NC(=O)CN1CC(O)CC1=O` (stereo not given), the “fluorescence, % of fluorescent control” value is reported as 0.377%.
With `ClC1=C(Cl)[C@]2(Cl)[C@@H]3[C@@H](Cl)[C@H]4O[C@H]4[C@@H]3C1(Cl)C2(Cl)Cl` the “fluorescence, % of fluorescent control” value was -0.195% [at 91.3 µM].
For `COc1cc([C@@H]2c3cc4c(cc3[C@@H](O)[C@H]3COC(=O)[C@H]23)OCO4)cc(OC)c1O`, the “fluorescence, % of fluorescent control” value was 0.323%.
For `CC(C)CCC(=O)O[C@H]1CC[C@H]2[C@@H]3CCC4=CC(=O)CC[C@]4(C)[C@H]3CC[C@]12C`, the “fluorescence, % of fluorescent control” value was -0.0585%.
In the case of `CNC(=O)OCC[N+](C)(C)C`, the “fluorescence, % of fluorescent control” value is reported as 0.121%.
For `CCc1cc(OC)c(C[C@@H](C)N)cc1OC`, the “fluorescence, % of fluorescent control” value was 0.367% [at 95.7 µM].
With `CO/C=C(/C(=O)OC)c1ccccc1Oc1cc(Oc2ccccc2C#N)ncn1` the “fluorescence, % of fluorescent control” value was -0.553% [at 91.3 µM].
In the case of `CC(=O)[C@H]1CC[C@H]2[C@@H]3CC[C@@H]4C[C@H](O)CC[C@]4(C)[C@H]3CC[C@]12C`, the “fluorescence, % of fluorescent control” value is reported as 0.154%.
With `CCC1(CC)C(=O)NC(=O)N(C)C1=O` the “fluorescence, % of fluorescent control” value was -0.0052%.
For `C=CC[C@]1(O)CC[C@H]2[C@@H]3CCC4=CCCC[C@@H]4[C@H]3CC[C@@]21C`, the “fluorescence, % of fluorescent control” value was -0.0394%.
With `Cc1cccc(C(C)c2cnc[nH]2)c1C` (stereo not given) the “fluorescence, % of fluorescent control” value was -0.584%.
With `O=C1CCO1` the “fluorescence, % of fluorescent control” value was -0.117%.
With `COc1ccc2c3c1O[C@H]1C(=O)CC[C@H]4[C@@H](C2)N(C)CC[C@]314` the “fluorescence, % of fluorescent control” value was -0.197%.
With `C=CCN(C1=NCCN1)c1c(Cl)cccc1Cl` the “fluorescence, % of fluorescent control” value was 0.388%.
With `CC(C)NC(C)Cc1ccc(I)cc1` (stereo not given) the “fluorescence, % of fluorescent control” value was -0.0956%.
For `CCNC1(c2cccs2)CCCCC1=O` (stereo not given), the “fluorescence, % of fluorescent control” value was 0.0629% [at 18.6 µM].
With `CCC1(c2ccccc2)C(=O)NC(=O)N(C)C1=O` (stereo not given) the “fluorescence, % of fluorescent control” value was -0.0038%.
With `C[C@]12CC[C@H]3[C@@H](CCC4=C(Cl)C(=O)CC[C@@]43C)[C@@H]1CC[C@@H]2O` the “fluorescence, % of fluorescent control” value was 0.228%.
With `CO[C@H]1[C@@H](O)C[C@H](O[C@H]2[C@@H](O)C[C@H](O[C@H]3[C@@H](O)C[C@H](O[C@H]4CC[C@@]5(C)[C@H](CC[C@@H]6[C@@H]5C[C@@H](O)[C@]5(C)[C@@H](C7=CC(=O)OC7)CC[C@]65O)C4)O[C@@H]3C)O[C@@H]2C)O[C@@H]1C` the “fluorescence, % of fluorescent control” value was 0.336%.
In the case of `C[C@@H]1[C@H](O)[C@@H](C)/C=C/C=C/CC/C=C/C=C/C=C/C=C/[C@H](O[C@H]2O[C@@H](C)[C@H](O)[C@@H](N)[C@H]2O)CC2O[C@](O)(C[C@@H](O)[C@H](O)CC[C@@H](O)C[C@@H](O)C[C@@H](O)CC(=O)O[C@H]1C)C[C@H](O)[C@H]2C(=O)O`, the “fluorescence, % of fluorescent control” value is reported as -0.139%.
In the case of `CC(=O)O[C@H]1C[C@H](O[C@H]2[C@@H](O)C[C@H](O[C@H]3[C@@H](O)C[C@H](OC4CC[C@@]5(C)[C@H](CC[C@@H]6[C@@H]5CC[C@]5(C)[C@@H](C7=CC(=O)OC7)CC[C@]65O)C4)O[C@@H]3C)O[C@@H]2C)O[C@H](C)[C@H]1O[C@@H]1O[C@H](CO)[C@@H](O)[C@H](O)[C@H]1O` (stereo not given in full), the “fluorescence, % of fluorescent control” value is reported as -0.169%.
In the case of `C[N+]1([O-])[C@@H]2CC[C@H]1CC(OC(=O)C(CO)c1ccccc1)C2` (stereo not given in full), the outcome is reported as “inactive”.
In the case of `O=P(O)(O)C(Cl)(Cl)P(=O)(O)O`, the “fluorescence, % of fluorescent control” value is reported as 0.469%.
With `CNC(C)C(O)c1ccc(O)cc1` (stereo not given) the outcome was “inactive”.
With `C[C@@H](N)C(=O)c1ccccc1` the “fluorescence, % of fluorescent control” value was -0.644% [at 95.7 µM].
In the case of `COc1ccc2c3c1O[C@H]1[C@@H](O)C=C[C@H]4[C@@H](C2)NCC[C@@]341`, the outcome is reported as “inactive”.
In the case of `CNC(C)Cc1ccccc1` (stereo not given), the “fluorescence, % of fluorescent control” value is reported as -0.321% [at 91.3 µM].
With `Oc1ccc2c3c1O[C@H]1[C@@H](O)C=C[C@H]4[C@H](C2)NCC[C@@]341` the “fluorescence, % of fluorescent control” value was 0.418%.
In the case of `COc1ccc(OC)c([C@@H](O)[C@H](C)N)c1`, the “fluorescence, % of fluorescent control” value is reported as -0.658%.
